Source: the OligoGym collection

The sequences below were run against CEP55 (assay: pooled miR-30 sensor sort-seq; sequence = guide strand). Details: shRNA.
Also: reference of the scale not given here.

| Sequence | sensor-assay potency score (higher = more potent) |
| --- | --- |
| TAGTAGTCTCAGTAGACGCTGC | -0.26 |
| TTTATGCCTATCATCTTCCAGA | -0.706 |
| TTTCTTCATATTTTCTTCGAAA | -1.41 |
| TTTATTGATGAGTTGAAGCAGT | -0.0395 |
| TTGATAAGCATTCTTCTCCTTC | 0.207 |

What follows are sequences tested against CETN1 in the same assay as above. Details: shRNA.

| Sequence | sensor-assay potency score (higher = more potent) |
| --- | --- |
| TTTGGTGTCCTTCTCGGACATC | -1.04 |
| TATTGAACTAGAGATATGGAAA | -1.01 |
| TCATTGAAGCTGATCTTCCCCG | -0.662 |
| TTGAAGCTGATCTTCCCCGTGC | 0.267 |
| TTGCTTCTGATCCTCAGTGAGC | -1.03 |
| ATCCCGATCAGCTTCGTCGATC | -1.43 |
| TTCAGGATTTCTTCTTTGGTGT | -0.547 |
| TTCGCGTCGATGGTCCCACTTC | -0.957 |
| TTCGTCGATCATCTCCTGCAGC | -0.572 |
| TTAGGTGCCACCTTTCTCTTTT | 0.187 |
| TTCTCGGACATCTTCTGCGTCA | -0.598 |
| TTCTTCTTTGGTGTCCTTCTCG | 0.166 |
| TCTTCTTTGGTGTCCTTCTCGG | -0.36 |
| ATCAGCTTCGTCGATCATCTCC | -0.374 |
| TTCCCGAACTTCTTGCTTCTGA | 0.00399 |
| TCATCGTCATCAAAGAGCCTGA | -0.321 |
| TCTTGCTTCTGATCCTCAGTGA | 0.681 |
| AGCTTCGTCGATCATCTCCTGC | -1.15 |
| TTTTGAACGAGATCTTCCCGGT | 0.317 |
| ATTGAAGCTGATCTTCCCCGTG | -0.49 |
| AACTTCTTGCTTCTGATCCTCA | -0.468 |
| TTTCTCTTTTGGCCGGTGGAGG | -1.52 |
| TTTTTGAACGAGATCTTCCCGG | 0.117 |
| TAGATCTAGACAAATTATGGGG | -0.0246 |
